Test results as given in PubChem BioAssay (NCI).
The panel holds about 83,000 compounds, 20% with a hit somewhere; the sample as a whole holds those more often.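 Plates (96-well) were seeded with cells, treated with compound at one concentration, and incubated for 48 hours before percent growth was determined.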 Activity calls are given as the source filed them. Rule for the calls: active = growth percent below 10; inactive = the rest.

The compounds below were run on IGROV1 ovarian (assay: NCI-60 one-dose screen, 48 h (100 = growth as untreated, 0 = no growth, -100 = all killed)). Conditions: 10 µM unless noted.

SMILES | growth
CCC(c1ccccc1)C(CC)c1ccc(O)c(O)c1 (centres undefined) | 96.5% (inactive)
CN1CCN(c2ccc3nc(-c4ccc5nc(-c6ccc(OCCC(C)(C)C)cc6)[nH]c5c4)[nH]c3c2)CC1 | 77.7% (inactive)
NC(N)=Nc1ccc(S(=O)(=O)O)cc1 | 121% (inactive)
C=C1CCC2C3(C)COC(c4ccc(OC)cc4Br)OC3CCC2(C)C1/C=C/C1=CCOC1=O (centres undefined) | 79.8% (inactive)
CCC(=O)Oc1ccc(/C(=C(\C)c2ccccc2)c2ccc(OCCN(CC)CC)cc2)cc1 | 92.7% (inactive)
CC(=O)/C(=C/c1cccc(Cl)c1)C(=O)c1ccccc1 | 83% (inactive)
NS(=O)(=O)c1ccc(-n2ncc3c(=O)[nH]c(CN4CCN(c5cc6c(cc5F)c(=O)c(C(=O)O)cn6C5CC5)CC4)nc32)cc1 | 92.8% (inactive)
COc1ccc(-c2nn(-c3ccccc3)cc2/C=C2\SC(=O)NC2=O)cc1 | 103% (inactive)
O=C(COc1cccc(/C=C2/Oc3ccccc3C2=O)c1)Nc1nccs1 | -35% (active)
CC1=N/C(=C\c2cccc(Br)c2)C(=O)O1 | 106% (inactive)
COc1cc(C(=O)/C=C/c2c(C)n([O-])c3ccc(C)cc3[n+]2=O)cc(OC)c1OC | 73.7% (inactive)
CCN(CC)CC#CCOC(=O)[C@]1(C)CCC[C@@]2(C)[C@H]1CC(C=O)=C1C=C(C(C)C)CC[C@@H]12 | 63.2% (inactive)
C=C1CCC2C3(C)COC(c4ccccc4Br)OC3CCC2(C)C1C/C=C1/C(=O)OCC1OC(C)=O (centres undefined) | -9.12% (active)
CCOC(=O)C(=Cc1ccccc1F)C(=O)OCC | 95.2% (inactive)
CC(=O)C1=C(O)C=C2Oc3c(C(=O)/C=C/c4c(Cl)cccc4Cl)c(O)c(C)c(O)c3[C@]2(C)C1=O | -8.78% (active)
COc1ccc(C(=O)/C=C/c2cc3ccccc3[nH]c2=O)cc1 | 50.5% (inactive)

SMILES | growth
C[C@@]1(N2C(=O)OC[C@@H]2c2ccccc2)C(=O)N([C@H](CC(=O)N2CCC(N3CCCCC3)CC2)C(=O)NCc2cccc(C(F)(F)F)c2)[C@@H]1/C=C/c1ccccc1 | 72.1% (inactive)
CCOC(=O)c1cnc2ccc(Br)cc2c1Nc1cccc(S(=O)(=O)NC)c1 | 89.5% (inactive)
CCN1CCN(Cc2ccc(NC(=O)Nc3nc4ccc(Oc5ccnc(C(=O)NC)c5)cc4s3)cc2C(F)(F)F)CC1 | -12.2% (active)
O=c1c2c3c(sc2n2c(CCl)nnc2n1Cc1ccccc1)CCCC3 | -42.9% (active)
COC(=O)[C@H](C(C)C)n1c(=O)c2cc(OC)c(OC)cc2c2cnc3[nH]ccc3c21 | 3.08% (active)
CC(=O)Oc1ccc(Nc2c3ccccc3nc3ccccc23)cc1 | -11.8% (active)
COc1cc(NCCCCN=C(N)NC(N)=NC(C)C)c2ncccc2c1 | -31.9% (active)
O=C(CNC1C2CC3CC(C2)CC1C3)Sc1nnc2sc3ccccc3n12 (centres undefined) | 104% (inactive)
O=C(/C=C\c1ccc2ccccc2n1)c1cc(Cl)ccc1O | 86.1% (inactive)
O=C1c2cc3c(cc2-c2c1c1cc(Cl)c(Cl)cc1c(=O)n2CCCn1ccnc1)OCO3 | 24.4% (inactive)
CC1(C)CC(=O)C(c2c(-c3ccccc3)[nH]c3[nH]c(=S)[nH]c(=O)c23)=C(O)C1 | 132% (inactive)
O=C(/C=C/c1cccc(Br)c1)c1ccccc1 | 84.8% (inactive)
O=C(CO[N+](=O)[O-])Nc1ccc(C(=O)/C=C/c2ccc(Cl)cc2)cc1 | -26% (active)
CN(C)c1ccc(/C=C\C2=[N+](C)c3ccccc3C2(C)C)cc1 | 9.25% (active)
COc1ccc(CCN2CC=Cn3c2nc2ccccc2c3=O)cc1 | 32.2% (inactive)

These compounds were tested on OVCAR-3 ovarian in the same assay as above. Conditions: 10 µM unless noted.

SMILES | growth
CCC(c1ccccc1)C(CC)c1ccc(O)c(O)c1 (centres undefined) | 86% (inactive)
CN1CCN(c2ccc3nc(-c4ccc5nc(-c6ccc(OCCC(C)(C)C)cc6)[nH]c5c4)[nH]c3c2)CC1 | -83.6% (active)
NC(N)=Nc1ccc(S(=O)(=O)O)cc1 | 129% (inactive)
O=C(/C=C/c1cc2ccccc2[nH]c1=O)/C=C/c1cc2ccccc2[nH]c1=O | -58% (active)
Nc1ccc(Nc2nccc(-c3ccc4ccccc4c3)n2)cc1 | 46.9% (inactive)
C=C1CCC2C3(C)COC(c4ccc(OC)cc4Br)OC3CCC2(C)C1/C=C/C1=CCOC1=O (centres undefined) | 80.8% (inactive)
CCC(=O)Oc1ccc(/C(=C(\C)c2ccccc2)c2ccc(OCCN(CC)CC)cc2)cc1 | 97.8% (inactive)
CC(=O)/C(=C/c1cccc(Cl)c1)C(=O)c1ccccc1 | 96.1% (inactive)
NS(=O)(=O)c1ccc(-n2ncc3c(=O)[nH]c(CN4CCN(c5cc6c(cc5F)c(=O)c(C(=O)O)cn6C5CC5)CC4)nc32)cc1 | 107% (inactive)
COc1ccc(-c2nn(-c3ccccc3)cc2/C=C2\SC(=O)NC2=O)cc1 | 110% (inactive)
O=C(COc1cccc(/C=C2/Oc3ccccc3C2=O)c1)Nc1nccs1 | 220% (inactive)
CN1CCN(Cc2ccc(NC(=O)c3[nH]ncc3Nc3ncnc4sccc34)cc2)CC1 | 3.42% (active)
CC1=N/C(=C\c2cccc(Br)c2)C(=O)O1 | 103% (inactive)
COc1cc(C(=O)/C=C/c2c(C)n([O-])c3ccc(C)cc3[n+]2=O)cc(OC)c1OC | 13.2% (inactive)
CCN(CC)CC#CCOC(=O)[C@]1(C)CCC[C@@]2(C)[C@H]1CC(C=O)=C1C=C(C(C)C)CC[C@@H]12 | 69.1% (inactive)
C=C1CCC2C3(C)COC(c4ccccc4Br)OC3CCC2(C)C1C/C=C1/C(=O)OCC1OC(C)=O (centres undefined) | -88.8% (active)
CCOC(=O)C(=Cc1ccccc1F)C(=O)OCC | 95.2% (inactive)
Cn1c2ccccc2c2c3c(c4c5ccccc5n(CCCCCC#N)c4c21)C(=O)N(O)C3=O | 6.92% (active)
CC(=O)C1=C(O)C=C2Oc3c(C(=O)/C=C/c4c(Cl)cccc4Cl)c(O)c(C)c(O)c3[C@]2(C)C1=O | -30.6% (active)

SMILES | growth
Oc1ccc(Nc2nccc(-c3ccc4ccccc4c3)n2)cc1 | 34.3% (inactive)
COc1ccc(C(=O)/C=C/c2cc3ccccc3[nH]c2=O)cc1 | -19% (active)
C[C@@]1(N2C(=O)OC[C@@H]2c2ccccc2)C(=O)N([C@H](CC(=O)N2CCC(N3CCCCC3)CC2)C(=O)NCc2cccc(C(F)(F)F)c2)[C@@H]1/C=C/c1ccccc1 | 73.2% (inactive)
CCOC(=O)c1cnc2ccc(Br)cc2c1Nc1cccc(S(=O)(=O)NC)c1 | 104% (inactive)
CCN1CCN(Cc2ccc(NC(=O)Nc3nc4ccc(Oc5ccnc(C(=O)NC)c5)cc4s3)cc2C(F)(F)F)CC1 | -74.1% (active)
O=c1c2c3c(sc2n2c(CCl)nnc2n1Cc1ccccc1)CCCC3 | -98.4% (active)
COC(=O)[C@H](C(C)C)n1c(=O)c2cc(OC)c(OC)cc2c2cnc3[nH]ccc3c21 | 48.8% (inactive)
CC(=O)Oc1ccc(Nc2c3ccccc3nc3ccccc23)cc1 | 9.24% (active)
COc1cc(NCCCCN=C(N)NC(N)=NC(C)C)c2ncccc2c1 | -43.7% (active)
CCN(CC)C12CCCCC1(C)C(C#N)(C#N)C(C#N)=C(N)O2 (centres undefined) | 98.3% (inactive)
O=C(CNC1C2CC3CC(C2)CC1C3)Sc1nnc2sc3ccccc3n12 (centres undefined) | 98.2% (inactive)
COc1ccc(-c2c3c(nc4n[nH]c(-c5ccc(Cl)cc5)c24)-c2ccccc2C(=O)C3=O)cc1 | -17.2% (active)
O=C(/C=C\c1ccc2ccccc2n1)c1cc(Cl)ccc1O | 43.5% (inactive)
O=C1c2cc3c(cc2-c2c1c1cc(Cl)c(Cl)cc1c(=O)n2CCCn1ccnc1)OCO3 | 5.18% (active)
CC1(C)CC(=O)C(c2c(-c3ccccc3)[nH]c3[nH]c(=S)[nH]c(=O)c23)=C(O)C1 | 124% (inactive)
O=C(/C=C/c1cccc(Br)c1)c1ccccc1 | 98.3% (inactive)
O=C(CO[N+](=O)[O-])Nc1ccc(C(=O)/C=C/c2ccc(Cl)cc2)cc1 | 0.332% (active)
CN(C)c1ccc(/C=C\C2=[N+](C)c3ccccc3C2(C)C)cc1 | -9.9% (active)
COc1ccc(CCN2CC=Cn3c2nc2ccccc2c3=O)cc1 | -1.6% (active)
